The values below come from PubChem BioAssay (EPA / NIEHS).

SMILES strings stand for the structures. The source made the active and inactive calls. How the source made its calls: active means hit-call score of the fitted dose curve at least 0.9, where 1 is the maximum; inactive means score below 0.9.

This test in a line: CCTE_Shafer_MEA_acute_per_network_burst_electrodes_number_mean: CCTE's Neural Acute Assay for Mean Number of Electrodes in a Network Burst, Shafer Lab (AID 2284021).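 Further: curves fitted for decreases only so hits reduce electrodes per burst.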 The method, then: CCTE_Shafer_MEA_acute assay is conducted using Axion Biosystems 48 well microelectrode array (MEA) plates and Maestro recording system. Each well of the MEA plate contains a grid of 16 microelectrodes embedded in the culture surface. Electrically active cells, such as neurons, can be cultured over the electrodes, and electrical activity in these cells can be recorded extracellularly. The spontaneous firing of neurons is captured from each electrode on a microsecond timescale providing both temporally and spatially precise data. […] The CCTE_Shafer_MEA_acute assay uses primary cultures of rat cortical neurons. As these cultures mature over time, neural networks develop functional activity and form cohesive networks in which electrical activity can be highly coordinated. Baseline 40-minute recordings are made on days post-plating 13 or 15, followed by a secondary 40-minute recording after chemical exposure.CCTE_Shafer_MEA_acute_per_network_burst_electrodes_number_mean is a component of the CCTE_Shafer_MEA_acute assay. It measures the average number of electrodes with activity during a network burst (a temporally-clustered group of action potential firing across multiple electrodes) in a recording in a microelectrode array (MEA) using Axion Biosystems Maestro 768 channel amplifier with the AxIS adaptive spike detector. The recordings before and after chemical treatment are used to calculate a percent change in the mean number of electrodes participating in network bursts in each well.Data from the assay component CCTE_Shafer_MEA_acute_per_network_burst_electrodes_number_mean was analyzed into 1 assay endpoint. This assay endpoint, CCTE_Shafer_MEA_acute_per_network_burst_electrodes_number_mean, was analyzed in the negative analysis fitting direction relative to DMSO as the negative control and baseline of activity. Using a type of functional reporter, gain or loss-of-signal activity can be used to understand electrical activity.
Spontaneous activity in the cortical cultures was recorded using an Axion Biosystems Maestro 768 channel amplifier and Axion Integrated Studios (AxIS) v1.8 (or later) software. The amplifier recorded from all channels simultaneously (gain = 1200 x; sampling rate = 12.5 kHz/channel): raw signals were filtered with a Butterworth band-pass filter (300-5000 Hz), which filters out slower local field potentials leaving only fast potentials, i.e., "spikes", arising from extracellular currents associated with action potentials (Pine 2006; Wheeler and Nam 2011). On-line spike detection of filtered signals was conducted with the AxIS adaptive spike detector, using a threshold of 8x the root mean squared (rms) noise on each channel. Any electrodes with rms noise levels greater than 5 uV were grounded (e.g., no data were recorded). Once grounded, an electrode was grounded for the duration of the experiment. All recordings were conducted at 37 C. Wells were deemed usable if on the day of the exposure >/= 10 electrodes were active (defined as >/= 5 spikes/min). On DIV 13 or 15, a minimum of three wells from one cortical culture preparation were treated with each compound (0.03-40 uM). Prior to recording baseline activity, each mwMEA plate was placed in the Maestro at 37 C and allowed to sit for 20 min while firing rates stabilized. Baseline activity (40 min) was recorded before the addition of each compound. An additional 40 min of spontaneous activity was recorded in the presence of each compound. Changes in network parameters relative to baseline were assessed following compound treatment.
For `OCCCCO`, the compound was classed as inactive.
On the same count and under the same terms, then `CC(C)(C)c1ccccc1O`, with “inactive”; and `CCCCCCCCCCCCc1cccc(S(=O)(=O)O)c1`, with “inactive”; and `Oc1ccc(Cc2ccc(O)cc2)cc1`, with “inactive”.
Same read-out and setting: to `CS(=O)(=O)c1ccc(C(=O)C2C(=O)CCCC2=O)c(Cl)c1COCC(F)(F)F` belongs “inactive”.
One may read the AC50 as the concentration at which the activity in the assay is half-maximal. Turning to `CC(C)[C@@H](Nc1ccc(C(F)(F)F)cc1Cl)C(=O)OC(C#N)c1cccc(Oc2ccccc2)c1` (stereo not given in full), the AC50 was 310 nM (active).
Take `Oc1cc(Cl)c(Cl)cc1Cl`: the outcome was inactive.
Same read-out and setting: then `CN(C)C(=S)S`, with “inactive”; and `CCCCOC(=O)COC(=O)c1ccccc1C(=O)OCCCC`, with “inactive”.
On the same count and under the same terms, to `O=C(Cc1ccccc1)OCCc1ccccc1` belongs “inactive”; to `Clc1cccc(Cl)c1Cl`, “inactive”.
The same measure, in the same setting: then `Cc1cc(C(F)(C(F)(F)F)C(F)(F)F)ccc1NC(=O)c1cccc(I)c1C(=O)NC(C)(C)CS(C)(=O)=O`, with “inactive”; and `N#Cc1cccnc1`, with “inactive”.
As to `CC1(C)[C@H](C(=O)O[C@H](C#N)c2cccc(Oc3ccccc3)c2)[C@@H]1/C=C(\Cl)C(F)(F)F`, the AC50 was 818 nM (active).
Take `Cc1ccccc1OP(=O)(Oc1ccccc1C)Oc1ccccc1C`: the outcome was inactive.
